Test results: PubChem BioAssay (EPA / NIEHS)
The source holds several records for some structures; these can differ, active in one and inactive in another. Active and inactive are the calls of the source. The calls were made as follows: active = hit-call score of the fitted dose curve at least 0.9, where 1 is the maximum; inactive = score below 0.9.

The compounds below were run on BCL2L11 (gene 10018) (assay: LTEA_HepaRG_BCL2L11: Life Technologies and Expression Analysis (LTEA) Assay for Bcl-2 (BCL2L11) gene using HepaRG (AID 2283473)). Conditions: mRNA level, 48 h; actives raise or lower the signal.
Experimental: LTEA_HepaRG is a cell based, multiplexed-readout assay that uses HepaRG, a human liver cell line, with measurements taken at 48 hours after chemical dosing on a 96-well plate.LTEA_HepaRG_BCL2L11 is one of 102 assay component(s) measured in the LTEA HepaRG cell culture assay. It is a marker of Cell proliferation, survival, death.Data from the assay component LTEA_HepaRG_BCL2L11 was analyzed into 1 endpoint. This assay endpoint, LTEA_HepaRG_BCL2L11, was analyzed with bidirectional fitting relative to DMSO as the negative control and baseline of activity. Using a type of inducible reporter, measures of mRNA induction for gain or loss-of-signal activity can be used to understand regulation of transcription factor activity. To generalize the intended target to other relatable targets, this assay endpoint is annotated to the cell cycle intended target family, where the subfamily is Cell proliferation, survival, death.
A total of 1060 chemcials from the ToxCast library were tested in eight-point concentration-response experiments. Cell culture and cytotoxicity assays were conducted at Thermo Fisher Scientific's Custom Services facility (Madison, WI). A single lot of human HepaRG cells (Thermo Fisher Scientific, Frederick, MD) was used for the cell culture experiments. 96-well format collagen type I coated plates of human HepaRG cells were prepared using established methods. Briefly, cryopreserved HepaRG cells were thawed, plated at a density of approximately 100,000 cells/well in HepaRG Thaw, Plate, and General Purpose media (HPRG770, Thermo Fisher Scientific), and incubated for 48 hours. 0.5% DMSO was selected as vehicle control to balance the requisite need of DMSO in HepaRG cultures to maintain differentiation (for example, baseline metabolism, proportions of hepatocytes vs. cholangiocytes), while enabling further hepatic receptor pathway activation (for example, PXR and CAR) in response to chemical exposure. 48 hours after plating, the culture medium was replaced with HepaRG Serum-Free Incudtion Media. Cells were exposed to each test chemical in duplicate and maintained in CO2 incubators for another 48 hours. Chemical plates were thawed to room temperature and 200x concentrations of treatment groups were prepared. 8-point conentration-reponse curves were made with the highest exposure at 100 uM, followed by half-log dilutions, all in 0.5% DMSO. Each test plate contained variouse controls, induction positive controls (1mM phenobarbital), cytotoxicity positive controls ([…] aflatoxin B1), vehicle controls (0.5% DMSO), and total lysis controls (0.5% DMSO). Cell morphology images were taken using an Essen IncuCyte FLR automated microscope, with six 96-well plates imaged in about 24 minutes. Images were captured and exported and JPEG files. Spent culture media was transfered to black-well plates for the LDH assay, and remaining media was sorted at -80 C for later use. Cells were treated with RLT buffer and frozen until shipped for gene expression analysis. Total RNA was isolated from the cell suspension in 75 uL of Buffer RLT (Qiagen, Germantown, MD 20874) by Quintiles/Expression Analysis (Durham, NC) using a custom isolation procedure. Total RNA from each plate well was transferred to a preamplification plate. Fluidigm's 96.96 Dynamic ArrayTM (Fluidigm, Amsterdam, the Netherlands) technology was used for gene expression analyses by quantitative reverse transcription polymerase chain reaction (qRT-PCR, performed by Quintiles/Expression Analysis, Durham, NC)89. Standard TaqManTM Assays (Applied Biosystems/ThermoFisher Scientific, Foster City, CA) were used to assess the expression of 93 genes selected based on their selectivity and sensitivity to important hepatic receptors known to be modulated by environmental chemicals; importance in human hepatocyte functionality; and hepatotoxicity. […]
With `COCCO` the outcome was “inactive”. `O=C(c1ccccc1)C1CCCCC1` was tested, and the outcome was “inactive”. In the case of `CCCOC(=O)NCCCN(C)C`, the outcome was “inactive”. `c1ccc2[nH]c(-c3cscn3)nc2c1` was tested, and the outcome was “inactive”. With `CCCCOC(=O)[C@@H](C)Oc1ccc(Oc2ccc(C(F)(F)F)cn2)cc1` the outcome was “inactive”. With `CSC(=O)c1cccc2nnsc12` the outcome was “inactive”. For `c1ccc(Nc2ccccc2)cc1`, the outcome was “inactive”. For `C=CCOC(Cn1ccnc1)c1ccc(Cl)cc1Cl` (stereo not given), the AC50 was 88.6 µM (active). In the case of `Oc1ccc(C(c2ccc(O)cc2)C(Cl)(Cl)Cl)cc1`, the outcome was “inactive”. With `CCCOC(=O)c1ccc(C(=O)OCCC)nc1` the outcome was “inactive”. `S=C(S)NCCNC(=S)S.[Mn+2].[S-]C([S-])=NCCN=C([S-])[S-].[Zn+2]` was tested, and the AC50 was 3.84 µM (active) and the outcome was “inactive”. `COC(=O)c1ccc(I)cc1S(=O)(=O)NC(=O)Nc1nc(C)nc(OC)n1` was tested, and the outcome was “inactive”. With `CCCN(CCC)c1c([N+](=O)[O-])cc(C(F)(F)F)c(N)c1[N+](=O)[O-]` the outcome was “inactive”. `CCCCOC(=O)C(C)Oc1ccc(Oc2ccc(C(F)(F)F)cn2)cc1` (stereo not given) was tested, and the outcome was “inactive”. In the case of `CCCCCOC(=O)COc1cc(N2C(=O)C3=C(CCCC3)C2=O)c(F)cc1Cl`, the outcome was “inactive”. For `N#CSCSc1nc2ccccc2s1`, the outcome was “inactive”. For `CCC(C)OC(=O)N1CCCCC1CCO` (stereo not given), the outcome was “inactive”. `CC(C)(c1ccc(O)cc1)c1ccc(O)cc1` was tested, and the outcome was “inactive”. In the case of `CCN(Cc1c(F)cccc1Cl)c1c([N+](=O)[O-])cc(C(F)(F)F)cc1[N+](=O)[O-]`, the outcome was “inactive”. With `COc1c(Cl)ccc(Cl)c1C(=O)O` the outcome was “inactive”. In the case of `C[C@]12CC[C@@H]3c4ccc(O)cc4C[C@@H](CCCCCCCCCS(=O)CCCC(F)(F)C(F)(F)F)[C@H]3[C@@H]1CC[C@@H]2O` (stereo not given in full), the AC50 was 0.0755 µM (active). For `CC1(C)C(C=C(Cl)Cl)C1C(=O)OCc1cccc(Oc2ccccc2)c1` (stereo not given), the outcome was “inactive”. For `CCSC(=O)N(CC(C)C)CC(C)C`, the outcome was “inactive”. For `CCOC(=O)c1ccc(O)cc1`, the outcome was “inactive”. In the case of `CCNc1nc(N)nc(Cl)n1`, the outcome was “inactive”. For `COC(=O)c1ccccc1C(=O)O`, the outcome was “inactive”. With `C#CCOC(=O)[C@@H](C)Oc1ccc(Oc2ncc(Cl)cc2F)cc1` the outcome was “inactive”. `O=C(O)c1ccccc1` was tested, and the outcome was “inactive”. For `O=C(c1ccc(O)cc1O)c1ccc(O)cc1O`, the outcome was “inactive”. For `CC(=O)S[C@@H]1CC2=CC(=O)CC[C@]2(C)[C@H]2CC[C@@]3(C)[C@@H](CC[C@@]34CCC(=O)O4)[C@H]12`, the outcome was “inactive”. For `C#C[C@]1(O)CC[C@H]2[C@@H]3CCC4=CC(=O)CC[C@@H]4[C@H]3CC[C@@]21CC`, the outcome was “inactive”. In the case of `Cc1nn(C)c(Oc2ccccc2)c1C=NOCc1ccc(C(=O)OC(C)(C)C)cc1`, the AC50 was 2.53 µM (active). With `CCCCC(CC)CN1C(=O)C2C3C=CC(C3)C2C1=O` (stereo not given) the outcome was “inactive”. In the case of `CCOC(=O)C(C)Oc1ccc(Oc2cnc3cc(Cl)ccc3n2)cc1` (stereo not given), the outcome was “inactive”. For `CCOC(=O)COc1cc(-n2ncc(C(F)(F)F)c(C)c2=O)c(F)cc1Cl`, the outcome was “inactive”. With `CCOC(=O)C(C)Oc1ccc(Oc2nc3ccc(Cl)cc3o2)cc1` (stereo not given) the outcome was “inactive”. With `C[C@]12C[C@H](O)[C@H]3[C@@H](CCC4=CC(=O)CC[C@@]43C)[C@@H]1CC[C@@H]2C(=O)CO` the outcome was “inactive”. For `COC(=O)CSc1cc(N=c2sc(=O)n3n2CCCC3)c(F)cc1Cl`, the outcome was “inactive”. With `CCCCC(CC)COC(=O)c1ccccc1C(=O)O` (stereo not given) the outcome was “inactive”.
